Values joined by “and” are separate entries in the source; they are usually repeats but may differ in a detail not shown here. Identical values can stand only once. Records with an inconclusive call do not appear. Unmarked numbers belong to inactive results. Active and inactive are the calls of the source. Calls come from the whole dose curve; as a rule, active = well fitted cell-killing curve with a large enough effect in the repeat runs; inconclusive = weak or mixed curves, or effect the other way; inactive = no such curve, though single readings can be large or run the other way.
% is set by controls: 0 for no effect and ±100 for the full control effect; potency is the fitted concentration of half-maximal effect.

The nature of this test: qHTS assay to identify small molecule antagonists of the thyroid receptor (TR) signaling pathway - cell viability counter screen (AID 743064). Note: nearly all actives have a fitted effect of over 50% in size. The conditions noted are these: GH3.TRE-Luc viability, CellTiter-Fluor, 24 h; series mostly up to 70.3 µM; activity change, negative = cytotoxic: at the top concentration. Put shortly: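 Same-well viability check: GH3.TRE-Luc cells stimulated with 1 nM T3 alongside test compound for 23.5 h, followed by CellTiter-Fluor fluorescence.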
(Quantitative high-throughput screening tests each substance at several concentrations.)
Consider `Cc1cc(O)c2c(c1)O[C@@]1(C)CC[C@H]3C(C)(C)CCCC34CO[C@@H]2[C@H]41` (some centres not stated), for which the Potency was 18.8 µM (active).

`CCN(CC)CCC(=O)N1c2ccccc2Sc2ccc(C(F)(F)F)cc21`: the Potency was 13.3 µM (active).

As to `CN1CCN(CCC=C2c3ccccc3Sc3ccc(S(=O)(=O)N(C)C)cc32)CC1`, the Potency is 13.3 µM (active).

Consider `C=C1CC[C@@H]2[C@](C)(CO)[C@H](O)CC[C@@]2(C)[C@@H]1C/C=C1/C(=O)OC[C@H]1O`, for which the Potency was 21.1 µM (active).

For `CCN(CC)CCC(=O)N1c2ccccc2Sc2ccc(Cl)cc21`, the Potency is 23.7 µM (active).

With `CC(=O)[C@]1(O)Cc2c(O)c3c(c(O)c2[C@@H](O[C@H]2C[C@H](N)[C@H](O)[C@H](C)O2)C1)C(=O)c1c(O)cccc1C3=O`, the Potency was 150 nM (active) and 188 nM (active).

Turning to `CC(C)N=c1cc2n(-c3ccc(Cl)cc3)c3ccccc3nc-2cc1Nc1ccc(Cl)cc1`, the Potency was 7.17 µM (active).

Consider `COc1ccc(C2NC(=S)N3C(c4ccc(OC)c(OC)c4)NC(=S)N23)cc1OC` (configuration not stated), for which the Potency was 0.188 µM (active).

As for `CO[C@H]1C[C@H](O[C@H]2[C@H](C)O[C@@H](O[C@@H]3/C(C)=C/C[C@@H]4C[C@@H](C[C@]5(C=C[C@H](C)[C@@H](C6CCCCC6)O5)O4)OC(=O)[C@@H]4C=C(C)[C@@H](O)[C@H]5OC/C(=C\C=C\[C@@H]3C)[C@]54O)C[C@@H]2OC)O[C@@H](C)[C@@H]1O`, the Potency is 2.66 µM (active).

For the compound `CN(C)CCCN1c2ccccc2C(C)(C)c2ccccc21`, the Potency is 23.7 µM (active).

With `O=C1CSC2(CCN(CCCN3c4ccccc4Sc4ccc(Cl)cc43)CC2)N1`, the Potency was 10.6 µM (active).

For `C=C1CC[C@H](O)CC1=C/C=C1\CCC[C@]2(C)[C@@H]([C@H](C)CC[C@@H](O)C(C)(C)O)CC[C@@H]12`, the Potency is 26.6 µM (active).

With `CN(C)C(=O)CCSC(SCCC(=O)O)c1cccc(/C=C/c2ccc3ccc(Cl)cc3n2)c1` (configuration not stated), the Potency was 29.8 µM (active).

Take `CC1(S(=O)(=O)O)CC(=O)c2ccccc2C1=O` (configuration not stated): the Potency was 13.3 µM (active).

With `CCc1ccc2c(c1)N(CC(C)CN(C)C)c1ccccc1S2` (configuration not stated), the Potency is 11.9 µM (active).

As for `OC[C@H]1OC([S-])[C@H](O)[C@@H](O)[C@@H]1O.[Au+]` (some centres not stated), the Potency is 10.6 µM (active).

Turning to `C=C1C(=C/C=C2\CCC[C@]3(C)[C@@H]([C@H](C)CCCC(C)(C)O)CC[C@@H]23)C[C@@H](O)C[C@@H]1O`, the Potency is 23.7 µM (active).

`C#C[C@]1(O)CC[C@H]2[C@@H]3CCC4=C/C(=N/O)CC[C@@H]4[C@H]3CC[C@@]21CC`: the Potency was 29.8 µM (active).

In the case of `CCN(CC)CCOc1ccc(-c2nc3cc(Cl)ccc3s2)cc1`, the Potency is 8.41 µM (active).

As for `CC1=C(/C=C/C(C)=C/C=C/C(C)=C/C(=O)Oc2c(C)c(C)c3c(c2C)CC[C@@](C)(CCC[C@H](C)CCC[C@H](C)CCCC(C)C)O3)C(C)(C)CCC1`, the “activity change, negative = cytotoxic” value is 20.7%.

With `CC(CN1c2ccccc2Sc2ccc(S(=O)(=O)N(C)C)cc21)N(C)C` (configuration not stated), the Potency was 11.9 µM (active).

`COc1ccc(C[C@H](N)C(=O)N[C@H]2[C@@H](O)[C@H](n3cnc4c(N(C)C)ncnc43)O[C@@H]2CO)cc1`: the Potency is 11.9 µM (active).

Consider `CC(C)N1CCN(c2ccc(OC[C@H]3CO[C@](Cn4cncn4)(c4ccc(Cl)cc4Cl)O3)cc2)CC1`, for which the Potency is 6.39 µM (active).

With `COc1cc(-c2ccc(-[n+]3nc(-c4ccccc4)nn3-c3ccc([N+](=O)[O-])cc3)c(OC)c2)ccc1-[n+]1nc(-c2ccccc2)nn1-c1ccc([N+](=O)[O-])cc1`, the Potency is 26.6 µM (active).

On to `C=C1C(=O)O[C@H]2[C@H]1CC/C(C)=C\CC[C@@]1(C)O[C@@H]21`, for which the Potency was 8.41 µM (active).

As for `CC(C)(C)NC[C@H](O)COc1ccccc1C1CCCC1`, the Potency was 9.02 µM (active).

Turning to `CC(=O)Oc1cc(C)c(OC(C)=O)c2ccccc12`, the Potency was 26.6 µM (active).

Regarding `C=C1CC[C@H](O)CC1=C/C=C1\CCC[C@]2(C)[C@@H]([C@H](C)CCCC(C)(C)O)CC[C@@H]12`, the Potency was 11.9 µM (active).

Take `C[C@@H]1CCC2[C@@H](C)[C@@H](O)O[C@@H]3O[C@@]4(C)CC[C@@H]1[C@@]23OO4` (some centres not stated): the Potency was 2.11 µM (active).

Turning to `CN1CCN(CCCN2c3ccccc3Sc3ccccc32)CC1`, the Potency was 13.3 µM (active).

As to `OCCN1CCN(CC/C=C2/c3ccccc3Sc3ccc(Cl)cc32)CC1`, the Potency was 10.1 µM (active).

For `CCCCCCOc1ccc(C(=N)N(CCCC)CCCC)c2ccccc12`, the Potency was 5.31 µM (active).

Values taken from PubChem BioAssay (Tox21).
